From PubChem BioAssay come the findings set out here.

The target of one test is Albumin (Bos taurus) (UniProt P02769). Put plainly: compounds binding labelled BSA control protein – biochemical, small-molecule microarray, Alexa647 label, 635/667 nm fluorescence, artefact control for SMM control protein annotation, profiling panel (AID 1118).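 Also: score merges 667 nm emission intensity and signal-to-noise per printed compound spot.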 The conditions noted are these: BSA-A647 binding, fluorescence 635 nm, higher = more signal.
Sequence of Albumin (Bos taurus) (P02769 whole entry, looked up): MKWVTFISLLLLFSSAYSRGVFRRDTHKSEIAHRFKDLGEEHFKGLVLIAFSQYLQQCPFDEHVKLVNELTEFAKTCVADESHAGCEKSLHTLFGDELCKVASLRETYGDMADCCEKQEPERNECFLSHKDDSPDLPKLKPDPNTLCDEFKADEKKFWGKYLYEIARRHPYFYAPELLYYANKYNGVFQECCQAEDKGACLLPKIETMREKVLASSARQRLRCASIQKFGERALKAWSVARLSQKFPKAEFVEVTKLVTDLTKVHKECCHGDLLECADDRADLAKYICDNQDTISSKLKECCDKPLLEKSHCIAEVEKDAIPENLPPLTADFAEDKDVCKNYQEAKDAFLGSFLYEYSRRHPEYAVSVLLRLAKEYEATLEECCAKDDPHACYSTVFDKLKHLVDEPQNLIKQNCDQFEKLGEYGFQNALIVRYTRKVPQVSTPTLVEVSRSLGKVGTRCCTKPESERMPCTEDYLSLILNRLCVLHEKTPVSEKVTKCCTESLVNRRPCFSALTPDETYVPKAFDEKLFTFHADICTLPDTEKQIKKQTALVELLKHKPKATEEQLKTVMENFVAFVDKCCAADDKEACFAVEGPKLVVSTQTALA
Test [1] in a line: probe aXIP binding to arrayed compounds – biochemical, NeuroSMM set, 635/667 nm fluorescence, primary screen (AID 1119).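 Also: probe is the protein aXip251-270 applied at 1 µg/mL to compound-printed slides; binding of probe to printed compounds measured as 667 nm fluorescence plus signal to noise.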 The conditions noted are these: small-molecule microarray, higher = more signal, called active from +8 up or from −8 down.
Test [2] can be described thus: probe aNOTCH3 binding on compound microarray – biochemical, small-molecule microarray, 635/667 nm fluorescence, primary screen (AID 1120).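 Also: probe is a biotin-tagged antibody raised against NOTCH3 rather than NOTCH3 protein; score merges spot fluorescence near 667 nm with spot signal to noise.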 The conditions noted are these: higher = more signal.
Test [3] is described as follows: probe aNOTCH2 binding on compound microarray – biochemical, small-molecule microarray, 635/667 nm fluorescence, primary screen (AID 1121).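 Also: score merges feature fluorescence read at 667 nm with its signal to noise.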 The conditions noted are these: higher = more signal.
Test [4] addresses Carbonic anhydrase 2 (Homo sapiens) (UniProt P00918). As to the kind of experiment: compounds binding carbonic anhydrase 2 – biochemical, small-molecule microarray, Alexa647-labelled CAII, profiling panel (AID 1122). The conditions noted are these: CAII-A647 binding fluorescence, higher = more signal.
Test [5] in a line: COS7 lysate on small-molecule microarray, probe aHis, 635 nm (AID 1123).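 Also: z-score combines 667nm fluorescence intensity with signal-to-noise per printed compound spot.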 The conditions noted are these: COS7 cell lysate, fluorescence, higher = more signal.
Test [6] can be described thus: probe aLAP1 signal on lysate-treated microarray – cell lysate, small-molecule microarray, COS7 lysate, primary screen (AID 1124).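 Also: lysate comes from COS7 cells expressing LAP1 and is applied at 0.3 µg/mL; score merges spot fluorescence near 667 nm with signal-to-noise over triplicate slides.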 The conditions noted are these: probe aLAP1, fluorescence, higher = more signal.
A further test has as its system Sam68 (KHDRBS1). As to the kind of experiment: compounds binding KHDRBS1 protein – biochemical, small-molecule microarray, 635 nm fluorescence, primary screen (AID 1125).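 Also: score merges 667 nm channel intensity with signal to noise over triplicate slides.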 The conditions noted are these: higher = more signal.
In test [7] the test system is Chordin-like protein 2 (CHRDL2). As to the kind of experiment: compounds binding chordin-like 2 – biochemical, small-molecule microarray, 635 nm fluorescence, primary screen (AID 1126).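 Also: printed compound slides probed with Chrdl2 protein at 4 µg/mL for 1 h at 4 C; score merges 667 nm emission intensity with signal to noise over three replicate slides.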 The conditions noted are these: fluorescence 635 nm, higher = more signal.
For test [8], the target named is Concanavalin-A (Canavalia ensiformis) (UniProt P02866). As to the kind of experiment: compounds binding concanavalin A lectin – biochemical, small-molecule microarray, Alexa647 label, 635 nm, artefact control for SMM control protein annotation, primary screen (AID 1127).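 Also: z combines 667 nm emission intensity with signal-to-noise across three replicate slides.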 The conditions noted are these: ConA-A647 binding fluorescence, higher = more signal.
Sequence of Concanavalin-A (Canavalia ensiformis) (P02866 whole entry, looked up): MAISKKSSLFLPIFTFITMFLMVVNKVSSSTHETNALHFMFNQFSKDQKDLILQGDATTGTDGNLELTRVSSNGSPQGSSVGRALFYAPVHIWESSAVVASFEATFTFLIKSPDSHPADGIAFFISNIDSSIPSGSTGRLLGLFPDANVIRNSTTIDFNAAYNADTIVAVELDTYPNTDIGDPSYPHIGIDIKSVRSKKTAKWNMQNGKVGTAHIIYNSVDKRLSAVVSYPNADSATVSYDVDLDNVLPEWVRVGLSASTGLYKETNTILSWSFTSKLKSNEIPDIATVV
Test [9] can be described thus: compounds binding Alexa647 anti-His antibody – biochemical, small-molecule microarray, 635 nm fluorescence, artefact control for SMM control protein annotation, primary screen (AID 1128).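 Also: score merges feature fluorescence with signal-to-noise for each printed compound spot.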 The conditions noted are these: higher = more signal.
Test [10] deals with Human papillomavirus type 1a E7 protein (residues 1-88). As to the kind of experiment: HPV1a E7 small-molecule binders, primary screen, biochemical, small-molecule microarray, residues 1-88, 635 nm (AID 1129). The conditions noted are these: small-molecule microarray binding, fluorescence 635 nm; higher = more signal.
Test [11] has as its target Focal adhesion kinase 1 (Homo sapiens) (UniProt Q05397). Put plainly: PTK2 protein binding on printed compound slides – biochemical, small-molecule microarray, 635/667 nm fluorescence, BSA, DTT, primary screen (AID 1130).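 Also: composite of spot emission at 667 nm and signal to noise over triplicate slides.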 The conditions noted are these: 635 nm fluorescence, higher = more signal.
The test system of test [12] is Fibrinogen (Alexa647-labelled). Put plainly: Alexa647-fibrinogen binding to printed small molecules – biochemical, small-molecule microarray, 635/667 nm fluorescence, artefact control for SMM control-protein annotation, profiling panel (AID 1131).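 Also: z-score merges 667 nm fluorescence with per-spot signal-to-noise over triplicate slides.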 The conditions noted are these: fibrinogen-A647 binding fluorescence, higher = more signal.
Test [13] addresses Follistatin (Homo sapiens) (UniProt P19883). Put plainly: FST protein binding to printed compounds – biochemical, small-molecule microarray, 635/667 nm fluorescence, primary screen (AID 1132). The conditions noted are these: 635 nm fluorescence, higher = more signal.
Test [14] has as its target Fibroblast growth factor 2 (Homo sapiens) (UniProt P09038). As to the kind of experiment: basic fibroblast growth factor binding to printed compounds – biochemical, small-molecule microarray, 635/667 nm fluorescence, primary screen (AID 1133). The conditions noted are these: FGF2, fluorescence 635/667, higher = more signal.
A short description of test [15]: JC-1 mitochondrial potential readout, lung cancer cells – cell-based, A549, JC-1 fluorescence, basal, 24 h, 100 nL, profiling panel (AID 1138).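 Also: A549 lung adenocarcinoma cells under basal conditions with no added stimulus; test concentration not given here.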 The conditions noted are these: higher = more signal.
Another test relates to Lefty1. Put plainly: Lefty1 protein binding to printed compounds – biochemical, small-molecule microarray, 635/667 nm fluorescence, primary screen (AID 1139). The conditions noted are these: fluorescence 635/667, higher = more signal.
Test [16] concerns wheat germ agglutinin (Triticum aestivum), Alexa647-labelled. Put plainly: Alexa647-WGA lectin binding to printed small molecules – biochemical, small-molecule microarray, 635/667 nm fluorescence, artefact control for SMM control-protein annotation, profiling panel (AID 1140).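 Also: score merges 667 nm feature emission with signal to noise over triplicate slides.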 The conditions noted are these: WGA-A647 binding, 635 nm fluorescence, higher = more signal.
Test [17] addresses Luciferin 4-monooxygenase (Photinus pyralis) (UniProt P08659). Put plainly: inhibition of purified Photinus pyralis luciferase – biochemical, luminescence, purified enzyme, 2006 set, primary screen (AID 1141).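 Also: cell-free assay with purified firefly luciferase at 100 ng per well in PBS; test concentration not given here.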 The conditions noted are these: purified firefly luciferase, SteadyGlo luminescence, 30 min; higher = more signal, called active from +8 up or from −8 down.

Molecules are shown by their SMILES. Active and inactive are the calls of the source.

Sequence of Focal adhesion kinase 1 (Homo sapiens) (Q05397 whole entry, looked up): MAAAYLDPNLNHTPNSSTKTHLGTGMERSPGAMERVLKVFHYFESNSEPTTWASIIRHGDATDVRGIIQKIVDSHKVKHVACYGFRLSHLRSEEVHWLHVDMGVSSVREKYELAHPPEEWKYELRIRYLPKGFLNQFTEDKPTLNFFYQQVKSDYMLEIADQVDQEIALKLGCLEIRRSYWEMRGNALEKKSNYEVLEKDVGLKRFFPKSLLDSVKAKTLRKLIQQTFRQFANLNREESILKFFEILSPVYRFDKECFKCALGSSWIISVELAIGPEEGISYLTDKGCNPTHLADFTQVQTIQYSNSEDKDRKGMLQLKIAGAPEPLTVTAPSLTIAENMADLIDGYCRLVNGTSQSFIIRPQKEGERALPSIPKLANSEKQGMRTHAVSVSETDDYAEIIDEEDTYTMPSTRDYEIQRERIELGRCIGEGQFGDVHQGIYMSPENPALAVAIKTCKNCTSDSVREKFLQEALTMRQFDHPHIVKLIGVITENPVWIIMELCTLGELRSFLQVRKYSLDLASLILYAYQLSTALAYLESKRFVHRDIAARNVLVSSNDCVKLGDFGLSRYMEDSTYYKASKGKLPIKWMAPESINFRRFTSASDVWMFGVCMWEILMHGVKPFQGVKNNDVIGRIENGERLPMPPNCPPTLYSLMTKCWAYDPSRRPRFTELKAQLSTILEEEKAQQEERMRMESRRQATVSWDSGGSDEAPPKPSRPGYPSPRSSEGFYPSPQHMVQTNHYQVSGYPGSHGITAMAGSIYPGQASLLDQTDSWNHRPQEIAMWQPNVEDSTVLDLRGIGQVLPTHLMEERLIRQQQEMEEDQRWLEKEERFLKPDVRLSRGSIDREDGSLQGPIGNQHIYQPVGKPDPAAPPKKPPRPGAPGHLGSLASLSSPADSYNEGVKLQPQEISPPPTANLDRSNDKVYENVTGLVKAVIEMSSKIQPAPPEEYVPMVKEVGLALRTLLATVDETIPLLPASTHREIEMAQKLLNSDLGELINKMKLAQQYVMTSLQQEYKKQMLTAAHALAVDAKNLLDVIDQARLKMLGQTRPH
Sequence of Luciferin 4-monooxygenase (Photinus pyralis) (P08659 whole entry, looked up): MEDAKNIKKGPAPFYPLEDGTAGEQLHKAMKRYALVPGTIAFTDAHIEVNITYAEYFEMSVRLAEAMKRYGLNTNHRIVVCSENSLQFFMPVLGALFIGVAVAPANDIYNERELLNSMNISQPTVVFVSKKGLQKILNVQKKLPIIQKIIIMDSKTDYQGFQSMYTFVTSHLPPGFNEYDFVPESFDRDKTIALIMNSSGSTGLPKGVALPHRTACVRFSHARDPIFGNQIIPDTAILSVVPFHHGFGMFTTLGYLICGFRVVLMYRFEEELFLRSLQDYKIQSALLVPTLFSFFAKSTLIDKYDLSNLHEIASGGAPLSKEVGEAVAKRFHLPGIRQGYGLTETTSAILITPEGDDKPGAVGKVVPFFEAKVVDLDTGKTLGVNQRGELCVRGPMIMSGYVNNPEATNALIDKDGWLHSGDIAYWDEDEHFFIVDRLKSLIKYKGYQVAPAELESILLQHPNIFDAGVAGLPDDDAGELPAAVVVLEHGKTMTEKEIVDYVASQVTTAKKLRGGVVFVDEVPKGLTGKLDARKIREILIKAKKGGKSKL
Sequence of Fibroblast growth factor 2 (Homo sapiens) (P09038 whole entry, looked up): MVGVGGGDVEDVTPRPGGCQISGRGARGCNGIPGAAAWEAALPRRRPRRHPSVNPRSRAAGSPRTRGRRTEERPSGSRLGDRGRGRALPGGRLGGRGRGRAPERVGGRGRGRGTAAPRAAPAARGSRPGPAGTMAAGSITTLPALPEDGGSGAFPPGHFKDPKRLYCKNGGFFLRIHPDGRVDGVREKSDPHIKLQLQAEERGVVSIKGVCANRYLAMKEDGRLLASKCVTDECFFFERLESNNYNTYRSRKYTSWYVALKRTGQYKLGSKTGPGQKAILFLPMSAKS
Sequence of Follistatin (Homo sapiens) (P19883 whole entry, looked up): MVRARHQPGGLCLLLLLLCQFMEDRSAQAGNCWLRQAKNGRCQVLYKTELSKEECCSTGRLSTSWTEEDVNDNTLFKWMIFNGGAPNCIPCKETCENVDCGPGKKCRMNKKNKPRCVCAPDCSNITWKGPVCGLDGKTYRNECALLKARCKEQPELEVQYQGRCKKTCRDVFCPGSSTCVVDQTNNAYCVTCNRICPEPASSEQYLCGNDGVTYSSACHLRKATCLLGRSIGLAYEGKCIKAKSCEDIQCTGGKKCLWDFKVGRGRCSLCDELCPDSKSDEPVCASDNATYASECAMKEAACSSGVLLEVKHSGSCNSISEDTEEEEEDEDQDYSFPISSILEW

For the compound `CCCC[C@H]1OB(O)C[C@H]2C1=C(COC)C[C@H]1C(=O)N(C)C(=O)[C@H]12`, the composite z-score is -0.126 with Albumin (Bos taurus); -0.0328 in test [2]; -0.201 in test [3]; 0.39 in [4]; 0.502 in test [5]; 0.0459 in test [6]. The composite z-score is 0.462 in the test with Sam68 (KHDRBS1); 0.245 in test [7]; 0.744 in test [8]; 0.415 in test [9]; -0.292 in test [10]; 0.18 in test [11]. The composite z-score in [12] amounted to 0.144; in test [13], 0.824; in test [14], 0.846; with Lefty1, 0.896; in test [16] it was 0.631. Besides, in test [1], the composite Z-score was -0.618 (inactive). The z-score in test [15] was 0.145; in [17], -0.656 (inactive).
In the case of `O=C(CS)NCCCCCCNC(=O)[C@@H]1C[C@@H]2C(=O)NCC(=O)N2[C@@H]1c1cccc(OCCO)c1`, the composite z-score with Albumin (Bos taurus) is -0.607; in [2], -0.446; in [3] it was -0.398; in test [4], 0.679; in test [5], 2.91; in [6], 0.71. The composite z-score came to 0.318 with Sam68 (KHDRBS1); 0.26 in [7]; 0.625 in test [8]; 3.13 in [9]; 1.23 in [10]; 0.69 in [11]. The composite z-score in [12] is -0.993; in test [13] it was 0.998; in test [14] it was 1.4; with Lefty1, -0.408; in test [16], -0.56. Besides, in test [1], the composite Z-score was 0.359 (inactive). Moreover, the results for the z-score in [15] and in test [17] were 0.609 and -1.02 (inactive), respectively.
Consider `CC(C)(C)OC(=O)CC[C@]1(C(=O)N2CCOCC2)N=C(c2ccc(OCCCO)cc2)O[C@H]1c1ccccc1N=[N+]=[N-]`, for which the composite z-score with Albumin (Bos taurus) was found to be 0.55; in [2], 0.133; in [3], 0.119; in test [4], 0.743; in test [5], 2.36; in test [6], 0.947. In addition, the composite z-score in the test on Sam68 (KHDRBS1) was 1.28; in [7], -0.135; in test [8], 0.973; in test [9] it was 2.82; in test [10], 1.27; in [11], 0.566. In addition, the composite z-score in test [12] worked out at 0.946; in [13] it was 1.18; in test [14], 0.449; with Lefty1 it was 0.146; in test [16] it was 1.02. In test [1], the composite Z-score is 0.103 (inactive). Moreover, the z-score in [15] is 2.26; in [17], -9.23 (active).
On to `COC(=O)[C@@]1(Cc2ccc(OC)cc2)[C@H]2c3cc(C(=O)N4CCCC4)n(CCN4CNCC4=O)c3C[C@H]2CN1C(=O)c1ccccc1`, for which the composite z-score with Albumin (Bos taurus) came to 1.1; in [2] it was 1.49; in test [3], 0.967; in test [4] it was 0.57; in test [5], 1.79; in test [6] it was 0.104. Further, the composite z-score in the test on Sam68 (KHDRBS1) was -0.764; in test [7], -0.316; in test [8] it was -0.234; in test [9] it was 3.25; in test [10], 1.16; in test [11], 1.06. Also, the composite z-score is 0.326 in test [12]; -1.02 in test [13]; -0.48 in test [14]; -0.899 in the test on Lefty1; 0.949 in [16]. For the same compound, the composite Z-score in [1] is 0.413 (inactive). In addition, the z-score in test [15] was -0.0456; in [17] it was -0.119 (inactive).
Consider `C=C(CC1([C@@H](NP(=O)(c2ccccc2)c2ccccc2)[C@H]2C[C@@H]2CCCC)CC1)c1ccccc1`, for which the composite z-score with Albumin (Bos taurus) was 0.844; in test [2], 0.335; in test [3] it was 0.17; in test [4], 0.252; in test [5], 2.67; in test [6] it was -0.293. For the same compound, the composite z-score in the test on Sam68 (KHDRBS1) is 1.14; in test [7], -0.874; in [8], 0.546; in test [9] it was 0.767; in test [10] it was 1.19; in test [11], 0.0976. In addition, the composite z-score is 0.746 in test [12]; 0.132 in [13]; 0.0962 in test [14]; -0.415 with Lefty1; 0.729 in test [16]. In [1], the composite Z-score is 0.121 (inactive). Also, the z-score was -0.0757 in [15] and 2.82 (inactive) in test [17].
